A selection: hits, their analogues and other compounds. The true share with any hit is near 6.3%.
Spn PMK inh: S. pneumoniae PMK inhibition. inhibition, % at 10 µM. purified PMK, PK/LDH-coupled NADH absorbance 340 nm. hit rate 0.49% among 65,000. AID 539;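 active means top-ranked compounds by inhibition in the single 10 µM screen, taking a fixed number of the strongest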;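 further: 0% = full reaction with DMSO carrier and 100% = background rate without enzyme reaction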
Abs 340nm: absorbance at 340 nm; 65,000 tested, under 10 active; compound absorbance at 340 nm, fold over control; fold change at 10 µM;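 active means at 10 µM dose, initial 340 nm absorbance at least 2 fold that of control wells; inactive means change under 2 fold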;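 further: initial absorbance extrapolated from kinetic A340 decline of NADH oxidation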
DPM-DC inhibit: inhibitors of Streptococcus pneumoniae diphosphomevalonate decarboxylase. calls only at 10 µM. AID 556. hit rate 0.49% among 65,000. purified DPM-DC, PK/LDH coupled NADH fluorescence;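 active means the 320 compounds with the highest percent inhibition in the single-dose primary screen, excluding strongly autofluorescent ones, cut at about 32% in these data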;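 further: kinetic rate of NADH fluorescence loss reporting ADP formed by the decarboxylase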
Fluor 339 460: intrinsic fluorescence of library compounds, ex339/em460 – biochemical, MLSMR library, data from DPM-DC assay, artefact control, profiling panel | compound autofluorescence, ex339/em460 nm, NADH buffer; hits give high values; 1 = no-compound wells, NADH background | hit rate 5.5% among 65,000 | fluorescence fold increase at 10 µM | AID 709;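 active means at 10 µM, mean starting fluorescence two-fold or more over control wells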;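 further: signal is the first read of a kinetic run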
Spn MK inh: blocks S. pneumoniae mevalonate kinase; purified MK, PK/LDH-coupled NADH absorbance 340 nm; inhibition, % at 10 µM; hit rate 0.48% among 65,000; AID 555;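 active means ranked among the strongest by inhibition in the single 10 µM screen, a fixed top-ranked set picked for dose follow-up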
NADH coupling: inhibition of NAD/NADH coupling enzymes, library profiling | coupled PK/LDH NADH assays, four targets | IC50, µM (titrated, usually from 10 µM), for inactives: at the top dose inhibition | hit rate 0.02% among 65,000 | AID 774;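 active means single-dose screening hits from any of four coupled enzyme assays that gave an IC50 when retested across doses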;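 further: the DPM-DC format reads NADH fluorescence rather than 340 nm absorbance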
* = called active by the depositor.

CC(=O)c1c(C)n(CC2CCCO2)c2ccc(O)cc12 (centres undefined) was read as Spn PMK inh 9.0, Abs 340nm 1.08, DPM-DC inhibit inactive, Fluor 339 460 1.07, Spn MK inh 9.0 and NADH coupling 6.0%.
For COCCOC(=O)c1c(N)n(Cc2ccco2)c2nc3ccccc3nc12 the results were Spn PMK inh 8.0, Abs 340nm 1.05, Fluor 339 460 2.33*, Spn MK inh 9.0 and NADH coupling 9.0%.
For C(#CCN1CCOCC1)COCc1ccccc1 the results were Spn PMK inh 13.0, Abs 340nm 1, DPM-DC inhibit inactive, Fluor 339 460 1.25, Spn MK inh 4.0 and NADH coupling 6.0%.
`OCCOCC#CCN1CCOCC1` gave Spn PMK inh 7.0, Abs 340nm 1.01, DPM-DC inhibit inactive, Fluor 339 460 0.99, Spn MK inh 4.0 and NADH coupling 1.0%.
For CCOC(=O)c1c(C)n(Cc2ccco2)c2ccc(OC)cc12 the results were Spn PMK inh 0.0, Abs 340nm 1.08, DPM-DC inhibit inactive, Fluor 339 460 1.13, Spn MK inh 0.0 and NADH coupling 0.0%.
CCOC(=O)c1c(C)n(CCOC)c2ccc(O)cc12 was read as Spn PMK inh 2.0, Abs 340nm 1.02, DPM-DC inhibit inactive, Fluor 339 460 1.15, Spn MK inh 0.0 and NADH coupling 1.0%.
`COCCCNC(=O)c1c(NC(=O)c2ccco2)n(Cc2ccccc2)c2nc3ccccc3nc12` gave Spn PMK inh 11.0, Abs 340nm 1.1, Fluor 339 460 3.82*, Spn MK inh 7.0 and NADH coupling 9.0%.
Screening CCOc1ccccc1C1SCC(=O)Nc2c1c(=O)[nH]n2C(CC)CC (centres undefined) returned Spn PMK inh 0.0, Abs 340nm 1.01, DPM-DC inhibit inactive, Fluor 339 460 1.04, Spn MK inh 9.0 and NADH coupling 3.0%.
CC(C)OCCCNC(=O)c1c(N)n(Cc2cccs2)c2nc3ccccc3nc12 was read as Spn PMK inh 6.0, Abs 340nm 1.02, Fluor 339 460 3.04*, Spn MK inh 0.0 and NADH coupling 1.0%.
Screening Cc1nnc(SCc2nc3ccccc3c(=O)n2-c2ccccc2Cl)n1N returned Spn PMK inh 0.0, Abs 340nm 1.03, DPM-DC inhibit inactive, Fluor 339 460 1.05, Spn MK inh 0.0 and NADH coupling 1.0%.
CCn1nc(-c2ccccc2)nc2c(=O)n(C)c(=O)nc1-2 was read as Spn PMK inh 11.0, Abs 340nm 0.8, DPM-DC inhibit active, Fluor 339 460 0.67, Spn MK inh 11.0 and NADH coupling 32.8µM*.
Screening Cc1nn(Cc2ccccc2Cl)c(Cl)c1C(=O)OCC(=O)NCc1ccco1 returned Spn PMK inh 0.0, Abs 340nm 0.99, DPM-DC inhibit inactive, Fluor 339 460 1.06, Spn MK inh 6.0 and NADH coupling 1.0%.
CCCC(=O)OCC[N+](C)(C)C was read as Spn PMK inh 4.0, Abs 340nm 0.99, DPM-DC inhibit inactive, Fluor 339 460 1.01, Spn MK inh 7.0 and NADH coupling 1.0%.
`O=C(CN1CCOCC1)c1ccc2cc[nH]c2c1` gave Spn PMK inh 8.0, Abs 340nm 1.09, Fluor 339 460 2.14*, Spn MK inh 0.0 and NADH coupling 4.0%.
`CCOC(=O)c1c(N)n(CCCOC(=O)c2ccco2)c2nc3ccccc3nc12` gave Spn PMK inh 13.0, Abs 340nm 1.11, Fluor 339 460 4.01*, Spn MK inh 9.0 and NADH coupling 11.0%.
For COCCOC(=O)c1c(N)n(Cc2ccc(OC)cc2)c2nc3ccccc3nc12 the results were Spn PMK inh 10.0, Abs 340nm 1.08, Fluor 339 460 3.89*, Spn MK inh 8.0 and NADH coupling 9.0%.
For CNP1(NC)=NC(C(F)(F)F)=NC(C(F)(F)F)=N1 the results were Spn PMK inh 12.0, Abs 340nm 0.99, DPM-DC inhibit inactive, Fluor 339 460 1.01, Spn MK inh 2.0 and NADH coupling 2.0%.
Screening O=C(CN1CC(c2ccccc2)CC1=O)Nc1ccc(F)cc1 (centres undefined) returned Spn PMK inh 14.0, Abs 340nm 1.02, DPM-DC inhibit inactive, Fluor 339 460 1.04, Spn MK inh 6.0 and NADH coupling 7.0%.
Screening Nc1c(C(=O)NC2CCCC2)c2nc3ccccc3nc2n1CC1CCCO1 (centres undefined) returned Spn PMK inh 11.0, Abs 340nm 1.03, Fluor 339 460 3.73*, Spn MK inh 11.0 and NADH coupling 11.0%.
`CCCCNC(=O)c1c(N)n(CCCOC)c2nc3ccccc3nc12` gave Spn PMK inh 0.0, Abs 340nm 1.02, Fluor 339 460 2.42*, Spn MK inh 3.0 and NADH coupling 1.0%.
`Nc1c(C(=O)OCC2CCCO2)c2nc3ccccc3nc2n1Cc1cccs1` (centres undefined) gave Spn PMK inh 15.0, Abs 340nm 1.08, Fluor 339 460 2.09*, Spn MK inh 0.0 and NADH coupling 8.0%.
`CCOC(=O)c1c(N)n(Cc2ccc(OC)cc2)c2nc3ccccc3nc12` gave Spn PMK inh 4.0, Abs 340nm 1, Fluor 339 460 3.89*, Spn MK inh 6.0 and NADH coupling 5.0%.
For COC(=O)c1c(N)n(Cc2ccc(OC)cc2)c2nc3ccccc3nc12 the results were Spn PMK inh 1.0, Abs 340nm 1.05, Fluor 339 460 3.71*, Spn MK inh 5.0 and NADH coupling 3.0%.
`CN(C)c1ccc2c(c1)N=C(c1ccco1)OP2(=S)N1CCOCC1` (centres undefined) gave Spn PMK inh 11.0, Abs 340nm 1.07, DPM-DC inhibit inactive, Fluor 339 460 1.04, Spn MK inh 3.0 and NADH coupling 5.0%.
CN1CC=C2C(C#N)=C(N)C(C#N)(C#N)C(c3ccncc3)C2C1 (centres undefined) was read as Spn PMK inh 0.0, Abs 340nm 1.07, DPM-DC inhibit inactive, Fluor 339 460 2.01*, Spn MK inh 0.0 and NADH coupling 4.0%.
`CC(C)OC(=O)c1c(N)n(Cc2ccco2)c2nc3ccccc3nc12` gave Spn PMK inh 27.0, Abs 340nm 1.09, Fluor 339 460 2.28*, Spn MK inh 5.0 and NADH coupling 16.0%.
For COCCCn1c(N)c(C(=O)OCCOC)c2nc3ccccc3nc21 the results were Spn PMK inh 14.0, Abs 340nm 1.1, Fluor 339 460 3.84*, Spn MK inh 11.0 and NADH coupling 13.0%.
`CC(N=Cc1c(O)[nH]c(=O)[nH]c1=O)c1ccccc1` (centres undefined) gave Spn PMK inh 0.0, Abs 340nm 1.04, DPM-DC inhibit inactive, Fluor 339 460 1.09, Spn MK inh 7.0 and NADH coupling 2.0%.
`CCC1(c2ccccc2)C(=O)N(COC)C(=O)N(COC)C1=O` gave Spn PMK inh 0.0, Abs 340nm 1.01, DPM-DC inhibit inactive, Fluor 339 460 1.02, Spn MK inh 6.0 and NADH coupling 2.0%.

Source: PubChem
